# Source: paper PMC11995724, “Antibiotic target discovery by integrated phenotypic and activity-based profiling of electrophilic fragments” (Cell chemical biology, 2025)
# Among all 3,200 compounds or so, about 75 (2%) showed an effect of 50% or more. The list comes from a sample in which strong results are over-represented; it also holds similar structures and randomly drawn compounds.
# Tested on: T1, S. aureus MSSA476
# T1 construct: MSSA476
# Parameters: species or system S. aureus MSSA476 (TSB) or V. cholerae SAD30 (LB); 384-well bacterial growth screen at 25 uM, OD600 relative to DMSO control
# Conditions: relative growth, OD600, TSB; 25 µM; inhibitor
row,Structure (SMILES),% of control remaining [%]
1,"CN(C)S(=O)(=O)c1ccc(Cl)c(NC(=O)CCl)c1 [6-H12, 2-chloro-N-[2-chloro-5-(dimethylsulfamoyl)phenyl]acetamide]",88.439
2,"Cc1cc(C(=O)CCl)c(C)n1-c1ccc(Cl)c(C(F)(F)F)c1 [10-L18, 2-chloro-1-{1-[4-chloro-3-(trifluoromethyl)phenyl]-2,5-dimethyl-1H-pyrrol-3-yl}ethan-1-one]",0.3125
3,"Cc1cc(C(=O)CCl)c(C)n1-c1ccc(Cl)c(Cl)c1 [10-D18, 2-chloro-1-[1-(3,4-dichlorophenyl)-2,5-dimethyl-1H-pyrrol-3-yl]ethan-1-one]",-0.3125
4,"COc1cc(C)c(C=C(C#N)C(=O)Nc2ccc(C)cc2)cc1C(C)C [9-C04, 2-cyano-3-[4-methoxy-2-methyl-5-(propan-2-yl)phenyl]-N-(4-methylphenyl)prop-2-enamide]",99.176
5,"Cc1ccc(C=C(C#N)C(=O)Nc2ccccc2C(=O)O)s1 [9-K08, 2-[2-cyano-3-(5-methylthiophen-2-yl)prop-2-enamido]benzoic acid]",38.0524
6,"N#CC(=Cc1ccc(F)c(F)c1)C(=O)NC1CCCCC1 [9-J22, 2-cyano-N-cyclohexyl-3-(3,4-difluorophenyl)prop-2-enamide]",94.0824
7,"Cc1cc(C=C(C#N)C(=O)Nc2ccccc2)c(C)n1C1CC1 [8-E14, 2-cyano-3-(1-cyclopropyl-2,5-dimethyl-1H-pyrrol-3-yl)-N-phenylprop-2-enamide]",129.793
8,"Cc1c(C#N)c(NC(=O)CCl)n(Cc2cccs2)c1C [4-C04, 2-chloro-N-{3-cyano-4,5-dimethyl-1-[(thiophen-2-yl)methyl]-1H-pyrrol-2-yl}acetamide]",108.623
9,"N#CC(=Cc1ccc(Cl)cc1)C(=O)Nc1ccncc1 [8-K20, 3-(4-chlorophenyl)-2-cyano-N-(pyridin-4-yl)prop-2-enamide]",95.6017
10,"N#CCCSc1ccccc1NC(=O)CCl [6-N12, 2-chloro-N-{2-[(2-cyanoethyl)sulfanyl]phenyl}acetamide]",88.439
11,"C=CC(=O)Nc1ccccc1CCC(N)=O [1-A18, N-[2-(2-carbamoylethyl)phenyl]prop-2-enamide]",117.099
12,"CC(Cl)C(=O)Nc1ccc(NC(=O)c2cccs2)cc1 (centres unmarked) [6-G07, N-[4-(2-chloropropanamido)phenyl]thiophene-2-carboxamide]",112.683
13,"Cc1cc(C(=O)CCl)c(C)n1-c1ccon1 [10-F06, 2-chloro-1-[2,5-dimethyl-1-(1,2-oxazol-3-yl)-1H-pyrrol-3-yl]ethan-1-one]",106.875
14,"O=C(CCl)N(Cc1ccc(Cl)c([N+](=O)[O-])c1)c1ccccc1 [6-H06, 2-chloro-N-[(4-chloro-3-nitrophenyl)methyl]-N-phenylacetamide]",8.195
15,"CC(Cl)C(=O)N(Cc1ccccc1)Cc1ccccc1 (centres unmarked) [5-K19, N,N-dibenzyl-2-chloropropanamide]",103.097
16,"CCc1ccc(C(=O)CCl)cc1 [10-F18, 2-chloro-1-(4-ethylphenyl)ethan-1-one]",102.188
17,"N#CC(C(=O)Nc1ccc(Cl)cc1)=C(S)Nc1ccccc1 [8-H22, N-(4-chlorophenyl)-2-cyano-3-(phenylamino)-3-sulfanylprop-2-enamide]",74.3568
18,"O=C(CCl)Nc1c(Cl)cccc1C(F)(F)F [5-B04, 2-chloro-N-[2-chloro-6-(trifluoromethyl)phenyl]acetamide]",82.3315
19,"O=C(CCl)c1ccc2c(c1)-c1ccccc1C2 [10-H17, 2-chloro-1-(9H-fluoren-3-yl)ethan-1-one]",1.875
20,"C[C@H]1CN(C(=O)CCl)CCN1C(=O)c1cscn1 [5-L05, 2-chloro-1-[(3S)-3-methyl-4-(1,3-thiazole-4-carbonyl)piperazin-1-yl]ethan-1-one]",92.5319
21,"C=CC(=O)NCC1(OC)CCC(C)CC1 (centres unmarked) [1-P08, N-[(1-methoxy-4-methylcyclohexyl)methyl]prop-2-enamide]",89.3187
22,"O=C(CCl)c1ccc(Oc2ccccc2)cc1 [10-G20, 2-chloro-1-(4-phenoxyphenyl)ethan-1-one]",-0.625
23,"C=CC(=O)NC12CC3(C)CC(C)(CC(O)(C3)C1)C2 [1-K17, N-(3-hydroxy-5,7-dimethyladamantan-1-yl)prop-2-enamide]",111.473
24,"O=C(CCl)c1cc(Cl)ccc1Cl [10-E16, 2-chloro-1-(2,5-dichlorophenyl)ethan-1-one]",80
25,"O=C(O)c1coc(C(=O)CCl)c1 [10-B07, 5-(2-chloroacetyl)furan-3-carboxylic acid]",79.6875

row,Structure (SMILES),% of control remaining [%]
1,"CS(=O)(=O)Nc1ccc(C(=O)CCl)cc1 [10-D19, N-[4-(2-chloroacetyl)phenyl]methanesulfonamide]",28.125
2,"CCCc1ccc(C(=O)CCl)cc1 [10-C04, 2-chloro-1-(4-propylphenyl)ethan-1-one]",134.375
3,"Cc1cc(NC(=O)CCl)c([N+](=O)[O-])cc1C [4-F21, 2-chloro-N-(4,5-dimethyl-2-nitrophenyl)acetamide]",87.2797
4,"N#CC(C(=O)CCl)=C1NC(C23CC4CC(CC(C4)C2)C3)=CS1 [10-F14, 2-[4-(adamantan-1-yl)-2,3-dihydro-1,3-thiazol-2-ylidene]-4-chloro-3-oxobutanenitrile]",42.1875
5,"CCc1ccccc1NC(=O)CN(C)C(=O)C(C)Cl (centres unmarked) [4-P05, 2-chloro-N-{[(2-ethylphenyl)carbamoyl]methyl}-N-methylpropanamide]",90.7099
6,"O=C(Nc1nccs1)N1CCSSCC1 [10-O22, N-(1,3-thiazol-2-yl)-1,2,5-dithiazepane-5-carboxamide]",109.063
7,"COc1ccc(-c2csc(NC(=O)CCl)n2)c(O)c1 [4-A11, 2-chloro-N-[4-(2-hydroxy-4-methoxyphenyl)-1,3-thiazol-2-yl]acetamide]",1.1434
8,"N#CC(=Cc1c(F)cccc1F)C(=O)NCCc1ccccc1 [8-D18, 2-cyano-3-(2,6-difluorophenyl)-N-(2-phenylethyl)prop-2-enamide]",118.174
9,"CC1CSc2ccc(Cl)cc2N(C(=O)CCl)C1 (centres unmarked) [5-J05, 2-chloro-1-(7-chloro-3-methyl-2,3,4,5-tetrahydro-1,5-benzothiazepin-5-yl)ethan-1-one]",95.4463
10,"CC(Cl)C(=O)Nc1ccc(Cl)cc1Cl (centres unmarked) [4-L17, 2-chloro-N-(2,4-dichlorophenyl)propanamide]",92.9967
11,"CNS(=O)(=O)c1cc(NC(=O)CCl)ccc1C [6-M07, 2-chloro-N-[4-methyl-3-(methylsulfamoyl)phenyl]acetamide]",112.341
12,"N#CC(=Cc1cccc(Cl)c1Cl)C(=O)NCCc1ccccc1 [8-J06, 2-cyano-3-(2,3-dichlorophenyl)-N-(2-phenylethyl)prop-2-enamide]",0.6639
13,"CCCCNC(=O)C(C#N)=Cc1cccc(Cl)c1Cl [9-H11, N-butyl-2-cyano-3-(2,3-dichlorophenyl)prop-2-enamide]",71.0112
14,"COc1ccc(-c2csc(NC(=O)CCl)n2)cc1 [4-N06, 2-chloro-N-[4-(4-methoxyphenyl)-1,3-thiazol-2-yl]acetamide]",111.291
15,"Cc1ccccc1-n1c(C)cc(C(=O)CCl)c1C [10-H20, 2-chloro-1-[2,5-dimethyl-1-(2-methylphenyl)-1H-pyrrol-3-yl]ethan-1-one]",118.75
16,"COc1ccc(C2=NN(C(=O)CCl)C(c3ccc(F)cc3)C2)cc1 (centres unmarked) [4-M20, 2-chloro-1-[5-(4-fluorophenyl)-3-(4-methoxyphenyl)-4,5-dihydro-1H-pyrazol-1-yl]ethan-1-one]",115.102
17,"N#Cc1ccc(C(=O)CCl)cc1 [10-F10, 4-(2-chloroacetyl)benzonitrile]",52.5
18,"Cc1cc(C(=O)CCl)c(C)n1-c1ccc(C(F)(F)F)cc1 [10-J14, 2-chloro-1-{2,5-dimethyl-1-[4-(trifluoromethyl)phenyl]-1H-pyrrol-3-yl}ethan-1-one]",0
19,"O=C(CCl)NC1CCS(=O)(=O)c2ccc(F)cc21 (centres unmarked) [7-H06, 2-chloro-N-(6-fluoro-1,1-dioxo-3,4-dihydro-2H-1lambda6-benzothiopyran-4-yl)acetamide]",94.1915
20,"Cl.O=C(CCl)NC1CCN(Cc2cscn2)CC1 [7-H04, 2-chloro-N-{1-[(1,3-thiazol-4-yl)methyl]piperidin-4-yl}acetamide hydrochloride]",88.2261
21,"CC(NC(=O)C(C#N)=Cc1ccccc1F)c1ccccc1 (centres unmarked) [8-P16, 2-cyano-3-(2-fluorophenyl)-N-(1-phenylethyl)prop-2-enamide]",79.0041
22,"CC(Cl)C(=O)NC(C)c1ccns1 (centres unmarked) [6-P12, 2-chloro-N-[1-(1,2-thiazol-5-yl)ethyl]propanamide]",84.3415
23,"CC(Cl)C(=O)N(Cc1ccc(Cl)cc1)Cc1cnn(C)c1 (centres unmarked) [5-P17, 2-chloro-N-[(4-chlorophenyl)methyl]-N-[(1-methyl-1H-pyrazol-4-yl)methyl]propanamide]",95.4463
24,"NS(=O)(=O)c1ccc(CNC(=O)CCl)cc1 [4-P12, 2-chloro-N-[(4-sulfamoylphenyl)methyl]acetamide]",97.1891
25,"Cc1cc(C(=O)CCl)c(C)n1-c1ccc(Cl)cc1 [10-H18, 2-chloro-1-[1-(4-chlorophenyl)-2,5-dimethyl-1H-pyrrol-3-yl]ethan-1-one]",-0.625
